# Measured values reported in PubChem BioAssay AID1851 (National Center for Advancing Translational Sciences (NCATS), 2009).
# The whole screen tested about 16,000 compounds, of which about 5,100 (32%) were called active. About 25% were inconclusive and are not listed. This is one part of the list. Unmarked numbers belong to inactive results. Calls follow the shape of the dose curve; as a rule, active = well fitted curve in the direction sought with a large enough effect; inconclusive = small, poorly fitted or top-dose-only effect, or effect the other way; inactive = no such curve, though single readings can be large or run the other way.
# Target: Cytochrome P450 3A4 (Homo sapiens) (UniProt P08684)
# Sequence (P08684 whole entry, looked up): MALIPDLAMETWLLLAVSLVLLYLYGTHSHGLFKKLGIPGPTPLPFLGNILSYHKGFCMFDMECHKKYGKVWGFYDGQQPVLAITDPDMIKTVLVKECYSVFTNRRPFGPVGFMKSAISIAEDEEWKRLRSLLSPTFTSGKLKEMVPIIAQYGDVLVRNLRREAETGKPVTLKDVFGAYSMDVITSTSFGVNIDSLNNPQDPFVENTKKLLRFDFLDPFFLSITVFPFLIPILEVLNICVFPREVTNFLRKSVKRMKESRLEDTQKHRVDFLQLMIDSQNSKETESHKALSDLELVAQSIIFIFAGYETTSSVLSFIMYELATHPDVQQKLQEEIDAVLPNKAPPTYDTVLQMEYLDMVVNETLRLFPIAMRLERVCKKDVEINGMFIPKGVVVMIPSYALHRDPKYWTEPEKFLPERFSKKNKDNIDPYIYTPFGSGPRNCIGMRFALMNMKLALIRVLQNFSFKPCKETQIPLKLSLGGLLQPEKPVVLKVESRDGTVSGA
# Experiment: Cytochrome panel assay with activity outcomes
# Details: recombinant CYP, pro-luciferin dealkylation, luminescence, p450-cyp3a4; series mostly up to 57.1 µM; activity, negative = inhibition: at the top concentration
# % is scaled to controls: 0 for no effect and ±100 for the full control effect.
Structure (SMILES),"activity, negative = inhibition",AC50
CN1CCN(c2nc3cc(C(F)(F)F)ccc3n3cccc23)CC1,-28%,
O=C(c1cccc(F)c1)N1CCC[C@@]2(CCN(Cc3ccncc3)C2)C1,,3.16 µM (active)
COc1ccccc1C(=O)NC(=S)N1CCCc2ccccc21,14.7%,
COc1ccccc1CNc1ncncc1-c1ccccc1C(F)(F)F,,0.0794 µM (active)
Cc1noc(C)c1-c1cncnc1NCCN1CCOCC1,,6.31 µM (active)
Cc1o[nH]c(=O)c1CC[C@H](N)C(=O)O,-16.4%,
Cc1cc(NS(=O)(=O)c2ccc(NC(=O)CN3C(=O)c4ccccc4C3=O)cc2)nc(C)n1,-13.1%,
CC1(O)c2ccccc2C(=O)N1CCc1ccccc1F (centres undefined),-27%,
COc1ccccc1CNS(=O)(=O)c1ccc2[nH]cc(C(=O)O)c(=O)c2c1,-19.8%,
C[C@@H](N)C(=O)O,-4.94%,
COn1c(SCc2cccc(Cl)c2)nc2ccccc2c1=O,-25.3%,
NCCc1nc(-c2nc(C(=O)O)cs2)cs1,-14.8% [at 11.4 µM],
CCOC(=O)c1cc(-c2ccc(Cl)cc2)nc2c1c(C)nn2CCC#N,,25.1 µM (active)
O=S(=O)(N/N=C\c1cccn1-c1ccccc1)c1ccc2ccccc2c1,,7.08 µM (active)
COc1ccccc1CN1CCCC2(CCN(C(=O)c3cnccn3)CC2)C1,,15.8 µM (active)
Cc1ccc2ncc([N+](=O)[O-])n2c1,12.5%,
CNC[C@H](O)[C@H](O)[C@H](O)[C@H](O)CO,-7.18% [at 25.6 µM],
CCOc1ccc(OCCOc2ncnc3ccccc23)cc1,-3.65% [at 2.29 µM],
CO[C@@H]1CC[C@@]2(C)[C@@H](CC[C@@]3(C)[C@H]2CC=C2[C@H]4CC(C)(C)[C@H](O)[C@@H](OC(C)=O)[C@]4(CO)[C@H](O)C[C@]23C)[C@@]1(C)CO (tested in a mixture with another compound),-10.4% [at 25.6 µM],
O=C(NCc1ccco1)c1ccc2c(=O)n(-c3ccccc3)c(=S)[nH]c2c1,-4.58%,
CC(=O)N[C@@H](CC(=O)O)C(=O)O,-13.1% [at 25.6 µM],
CCSc1nnc(-c2ccc(Cl)cc2)c2ccccc12,15.9% [at 2.29 µM],
CCOc1ccc(NC(=O)c2nnn(CC(=O)Nc3ccccc3OC)c2N)cc1,10.2%,
CCCCOC(=O)c1cc2c(cn1)[nH]c1ccccc12,,25.1 µM (active)
c1ccc2c(CSc3nnc(-c4ccncc4)o3)cccc2c1,,15.8 µM (active)

Structure (SMILES),"activity, negative = inhibition",AC50
Cc1cccc(NC(=O)c2cccc(N3C(=O)C4C5CCC(C5)C4C3=O)c2)c1C (centres undefined),,11.2 µM (active)
CN(C)C(=C(C#N)C#N)N1CCN(c2ccc(Cl)c(Cl)c2)CC1,,8.91 µM (active)
COCCn1c(=O)c(-c2cccc(C#N)c2)nc2cnc(N3CCNCC3)nc21,,20 µM (active)
Clc1ccccc1NN(Cc1ccccn1)c1ccccc1Cl,-2.68% [at 11.4 µM],
CC(C)=CC(=O)OCC(=O)Nc1ncc(Cl)c(C)c1Cl,-10.4%,
N#Cc1c(N)nc2c(c1-c1cccc(O)c1)CCCCCC2,,4.47 µM (active)
O=C(CCc1ccccc1)NCc1cccnc1,,5.01 µM (active)
CCC(=O)Nc1nonc1-c1nc2ccccc2n1N(C(=O)CC)C(=O)CC,,22.4 µM (active)
c1ccc(-c2ccc(C3=Nn4c(Cn5nnc6ccccc65)nnc4SC3)cc2)cc1,-11.6% [at 2.29 µM],
O=C(NCCCN1CCCCCC1)[C@@H](c1ccccc1)C1CCCCC1,,3.98 µM (active)
COc1ccc(CNC(=O)c2cnc(C)cn2)cc1,,2 µM (active)
O=C(COc1ccc(Br)cc1)Nc1ccc([N+](=O)[O-])cn1,-23.2%,
N[C@@H](C(=O)O)c1cc(O)ccc1Cl,,15.8 µM (active)
CN(C)c1nc(-c2ccccc2C(F)(F)F)nc2ccccc12,-23.4%,
CCOC(=O)c1cnc(-c2ccccc2)nc1Oc1cccc(Cl)c1,-19.3%,
COC(=O)C/C=C\[C@@H](C)[C@@H](/C=N\O[C@@H](C)CN1CCCc2nc(C)c(C)cc21)NS(=O)(=O)c1ccc(C)cc1,-80.9% [at 11.4 µM],
CC[C@H]1C2=C3C(CC[C@H]4C(OCc5ccc(F)cc5C(F)(F)F)OC[C@](C)([C@@H]34)N(C(=O)OC(C)(C)C)C2)C2COC(=O)OCC21 (some centres undefined),,20 µM (active)
Cn1cccc1/C=N/NC(=O)c1sc2ccccc2c1Cl,,8.91 µM (active)
CO[C@]1(NC(=O)CSCC#N)C(=O)N2C(C(=O)O)=C(CSc3nnnn3C)CS[C@H]21,,inactive
CC(C)CO/N=C1/C[C@@H](O)[C@@H](O)[C@@H]2[C@@H]3C(=O)N(Cc4ccc5c(c4)OCO5)C(=O)[C@H]3CC[C@H]12,,1 µM (active)
O=C(NC1CCCCC1)c1ccc(COCC(F)(F)F)o1,-17%,
O=C(Nc1ccccc1N1CCN(C(=O)c2ccccc2)CC1)c1cc(Br)ccc1Cl,,3.55 µM (active)
COc1ccccc1CNC(=O)C1CCN(S(=O)(=O)N2CC(C)CC(C)C2)CC1 (centres undefined),,11.2 µM (active)
CCOC(=O)c1c(NC(=O)CSc2nnnn2C)sc(C)c1C,,14.1 µM (active)
N#Cc1cccc(NC(=O)N2CC3(CCN(C(=O)c4ccco4)CC3)C2)c1,-26.1%,

Structure (SMILES),"activity, negative = inhibition",AC50
CN(C)c1ccc(-c2cncnc2NCc2ccccc2)cc1,,0.0316 µM (active)
CC(C)CC(=O)Nc1ccc2c(c1)oc1ccccc12,,inactive
Cc1cccc(-c2nsc(SCC(=O)Nc3nccs3)n2)c1,,3.55 µM (active)
CCCC(=O)Nc1cc(-c2cn3cccnc3n2)ccc1OC,-20%,
O=C(Oc1ccccc1)N1CCC[C@@]2(CCN(c3ccncc3)C2)C1,,12.6 µM (active)
CN1CCCC2(CCN(C(=O)c3cccn3C)CC2)C1,-7.48%,
COCCCNC(=O)c1c(N)n(/N=C/c2ccccn2)c2nc3ccccc3nc12,,4.47 µM (active)
COc1cccc(Nc2ncc(C(=O)O)c3ccccc23)c1,-10.1%,
COC(=O)N1CCC2(CCN(C(=O)Nc3ccccc3)CC2)CC1,,inactive
Cc1cccc(NC(=S)N(CCc2nc3cc(C)c(C)cc3[nH]2)Cc2cccnc2)c1,,2.24 µM (active)
CC(C)n1c(N2CCN(C(=O)Nc3ccccc3)CC2)nc2ccccc21,-29.4%,
CC(C)(C)NS(=O)(=O)c1ccc(NC(=O)c2cc(-c3ccccc3)nc3ccccc23)cc1,-25.5%,
CC(C)CCOc1ccc(NC(=O)C2OC3OC(C)(C)OC3C3OC(C)(C)OC23)cc1 (centres undefined),-3.7% [at 2.29 µM],
CCCCC(C=O)NC(=O)C(CC(C)C)NC(=O)OCc1ccccc1 (centres undefined),,15.8 µM (active)
COc1cccc([C@@H]2Oc3ccc(OC)cc3/C(=N/O[C@@H](C)c3cc(-c4c(C)cc(C)cc4C)no3)[C@@H]2O)c1,,1.58 µM (active)
Cc1ccc(/C=C/c2ccc(=O)n(Cc3ccc(Cl)cc3Cl)n2)cc1,2.15%,
CC(N)=NCCCC[C@H](N)C(=O)O,-19%,
O=C(O)c1cc2c(o1)CCC/C2=N\O,-14.2%,
C=CC[C@@H]1C=C[C@@H](O/N=C\[C@@H](OC)[C@H](C)/C=C\CC(=O)OC)[C@@H](CO)O1,,3.16 µM (active)
CN1CCN(c2ncc3nc(-c4ccccc4)c(=O)n(CCc4ccccc4)c3n2)CC1,-5.29%,
CCOC(=O)N1CCN(C(=O)c2ccc(NC(C)=O)cc2)CC1,-1.46% [at 2.29 µM],
CC(/C=N\NC(=O)Cn1c(C)nc2ccccc21)=C\c1ccccc1,1.66%,
COc1cc(CC(=O)O)c(C(C)=O)cc1OC,18.7%,
CCC(C)n1c(NC(=O)c2ccccc2)c(C#N)c2nc3ccccc3nc21 (centres undefined),-17%,
COC(Cc1nnc(SC)n1-c1ccccc1)OC,19.6%,

Structure (SMILES),"activity, negative = inhibition",AC50
COc1ccc(S(=O)(=O)N2CCCN(CC(=O)Nc3ccc(OC)c(Cl)c3)CC2)cc1,,7.94 µM (active)
CCCSc1nc(C)cc(C)c1S(=O)(=O)c1ccccc1C,-17.7%,
COc1cccc(N=c2oc3c(C)ncc(CO)c3cc2C(N)=O)c1,,17.8 µM (active)
Clc1ccccc1-c1nccc(-n2ccnc2)n1,,1.26 µM (active)
Cc1c(NC(=O)CCCOc2ccccc2)cccc1[N+](=O)[O-],,14.1 µM (active)
O=C1C[C@@H](O)[C@@H](O)[C@@H]2[C@H]3C(=O)N(c4ccc(F)cc4F)C(=O)[C@@H]3CC[C@H]12,-11% [at 11.4 µM],
C1CCC(N=C(NC23CC4CC(CC(C4)C2)C3)N2CCOCC2)CC1,-18.1%,
COc1ccc(CNc2ncnc3ccc(-c4cccnc4)cc23)c(OC)c1,,1.26 µM (active)
CN(C)CCNC(=O)Cn1nc(-c2ccc(Cl)cc2)ccc1=O,-11.8%,
N/N=C1/c2ccccc2N[C@H]1OC(=O)Nc1ccccc1,-29.3% [at 11.4 µM],
Cc1c2c(nc3ccccc13)-c1cccc(=O)n1C2,,12.6 µM (active)
CCOC(=O)/C(=C/Nc1ccccc1)[N+](=O)[O-],-3.29%,
Cc1cccc(CNc2cc(-c3ccc(N(C)C)cc3)ncn2)c1,,6.31 µM (active)
N[C@@H](CS(=O)O)C(=O)O,-3.74%,
Cc1cc(C)nc(NS(=O)(=O)c2ccc(N)cc2)n1,-9.98% [at 25.6 µM],
COc1ccc(CNCCC(c2ccc(OC(C)C)cc2)C(C)C)cc1OC (centres undefined),,1.41 µM (active)
CCCCNC(=O)NC1C(NC(=O)NCCCC)N(C)C(=O)N1C (centres undefined),-6.75%,
CNC(=O)c1sc(SC)cc1-c1ccc(Cl)cc1,-8.38%,
COC(=O)c1c(NC(=O)CC2Nc3ccccc3NC2=O)sc(C)c1C (centres undefined),,3.55 µM (active)
Cc1cc2ccccc2c[n+]1CC(O)C[n+]1cc2ccccc2cc1C,-6.74% [at 11.4 µM],
O=C1CC(N2CCOCC2)C(=O)N1c1cccc(Cl)c1 (centres undefined),-3.01%,
CN(CC(=O)O)Cc1c(O)c(Cl)cc(Cl)c1Cl,-14.8% [at 11.4 µM],
CCCCCn1c(=O)c(C(=O)c2ccccc2)nc2ccccc21,-5.99% [at 2.29 µM],
Cn1c(SCc2nc3ccccc3n2CCO)nc2ccccc21,,8.91 µM (active)
